Most compounds without a hit are left out; they make up all but 1.4% or so of the library.
MsrA inh = inhibits bovine methionine sulfoxide reductase A. purified bovine MsrA, absorbance read-out. inhibition, % at 15.5 µM. hit rate 0.75% among 360,000; in the data active means inhibition above about 4.5%;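 further: 0% = vehicle wells with enzyme and 100% = reference inhibitor wells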
14-3-3 Bad PPI = disrupts binding of bovine 14-3-3 zeta to phospho-Bad peptide | hit rate 0.71% among 220,000 | AID 781 | inhibition, % at 21.7 µM | P63103 | TR-FRET 14-3-3zeta/Dy647-pBad peptide displacement, 1 h;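 active means inhibition above about 70%, limit read from the data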;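 further: 0% = full 14-3-3 plus peptide FRET controls and 100% = background without 14-3-3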
p-CIP stab down = compounds decreasing mouse p/CIP protein stability; Q05BA5; F442A p/CIP-EGFP cells, EGFP fluorescence, 16 h; decrease of EGFP signal, % at 10 µM; hit rate 0.01% among 290,000; AID 1984;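 active means EGFP signal decrease of at least 30% at 10 µM or well 3 SD below plate mean, unless failing retest; inactive means the rest, including hits failing retest or dose response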
MsrA act = bovine methionine sulfoxide reductase A activation; purified bovine MsrA, absorbance read-out; activation, % at 10.6 µM; hit rate 0.3% among 360,000; in the data active means activation above about 7.5%;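 further: 0% = vehicle and 100% = reference activator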
MsrA act confirm = bovine methionine sulfoxide reductase A activation confirmed; activation, % at 10.6 µM; hit rate 12% among 1,000; purified bovine MsrA, absorbance read-out; shares compounds with MsrA act; AID 602270; in the data active means activation above about 4%;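 further: enzyme coupled to thioredoxin and thioredoxin reductase with NADPH; 0% = vehicle wells and 100% = reference activator wells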
The depositor's hits bear a star; . = not tested or not shown.

SMILES	MsrA inh	14-3-3 Bad PPI	p-CIP stab down	MsrA act	MsrA act confirm
Fc1ccc(-c2csc(=S)[nH]2)cc1	2	-7	-5	8.0*	1
COc1ccc(/C=C2\Oc3cc(OCC(=O)N4CCC[C@H]4C(=O)O)ccc3C2=O)c(OC)c1	.	.	6	-3	.
COc1ccc(N2CC(NS(=O)(=O)c3ccc4ccccc4c3)CC2=O)cc1OC (stereo not drawn)	0	.	.	-2	.
COc1ccc(-c2cccc(NC(=O)COc3ccc(Cl)cc3)c2)nn1	.	.	4	-8	.
CCCc1nnc(NC(=O)c2ccncc2)s1	2	9	9	-8	.
Cc1nn(C)cc1/C=C/C(=O)c1ccccc1	3	-12	-5	-11	.
COc1ccc(N2CC(NC(=O)c3ccc4ccccc4c3)CC2=O)cc1OC (stereo not drawn)	-1	.	.	11*	-1
CC1(C)NC(=O)N(c2ccccc2Cl)C1(C)NO (stereo not drawn)	0	-9	4	11*	-3
CCN(CC)C(=O)c1csc(Nc2cccc3ccccc23)n1	1	.	-6	-1	.
COc1cccc(C(=O)Nc2cccc3ccccc23)c1	1	.	-9	20*	-1
Cc1cccc(NC(=S)N(CCN(C)C)Cc2cc3cccc(C)c3[nH]c2=O)c1	1	-22	7	20*	-1
CCN(CC)CCCNC(=O)c1csc(Nc2cccc3ccccc23)n1	-1	.	10	8.1*	-2
COc1cc(Cl)c(CNC[C@H]2O[C@@H](n3ccc(=O)[nH]c3=O)[C@H](O)[C@@H]2O)c(Cl)c1O	0	.	.	10*	-1
Cc1cccc(NC(=S)N(CCN(C)C)Cc2cc3cc(C)cc(C)c3[nH]c2=O)c1	0	-18	9	-4	.
COc1ccc(S(=O)(=O)N2CCCc3nc(-c4ccc(Br)cc4)ccc32)cc1	1	.	.	.	.
C/C(CC(=O)NC12CC3CC(CC(C3)C1)C2)=N\NC(=O)c1cnccn1	1	-8	12	14*	-1
S=c1[nH]nc(Cc2ccccc2)n1Cc1ccco1	-1	-22	-8	7.7*	0
S=c1[nH]cnc2sc(-c3ccccc3)cc12	2	-19	-3	8.2*	0
CC(Oc1ccccc1Cl)C(=O)N1CCOCC1 (stereo not drawn)	0	-2	-10	11*	-2
COc1cc(/C=N/N=C2/NC(=O)C(Cc3ccc(F)cc3)S2)ccc1O (stereo not drawn)	4	-2	4	-2	.
COc1ccc(N=C2Sc3ccccc3[C@@H]3C[C@H]4[C@H](CON4C)CN23)c(OC)c1	0	.	.	.	.
CCc1ccccc1NC(=O)CSc1nc(C)c(C)o1	2	.	-21	1	.
CCCCn1c(C)cc(/C=C(\C#N)C(=O)O)c1C	4	-7	-5	-8	.
Cn1cccc1C(=O)N/N=C/c1c(Cl)cccc1Cl	2	.	4	-3	.
CC1(C)C=C(c2ccc(C=O)s2)CC(C)(C)N1	2	.	-6	1	.
SMILES	MsrA inh	14-3-3 Bad PPI	p-CIP stab down	MsrA act	MsrA act confirm
CC(C)CN(CCCNC(=O)CC1Oc2ccccc2NC1=O)CC(C)C (stereo not drawn)	-1	-19	0	8.6*	0
O=C(C(=O)N1CCC(CNS(=O)(=O)c2ccc(C(F)(F)F)cc2)CC1)c1cccs1	1	.	.	.	.
CN(C)C(=O)c1c(NC(=O)c2ccco2)sc2c1CCCCC2	1	-9	-8	2	.
COc1ccccc1CNC(=O)C(CCSC)NC(=O)C1CCC(C)CC1 (stereo not drawn)	0	-3	-8	9.0*	1
Cc1cccc(N=NC(=S)NNc2cccc(C)c2)c1	0	.	.	-2	.
Cc1nn(C)c(Sc2ccccc2N)c1[N+](=O)[O-]	0	-7	3	8.0*	0
Cc1nc(SCC(=O)N2CCCCCC2)c2c(=O)n(C)c(=O)n(CC(C)C)c2n1	0	.	.	-1	.
CC(C)c1nc(NCC2CCCO2)c(C#N)c2c1COC(C)(C)C2 (stereo not drawn)	1	-4	-24	10.0*	0
O=C(NNC(=S)NC(=O)c1ccccc1)c1cccc([N+](=O)[O-])c1	3	.	-7	1	.
COC(=O)C1=C(C)N(Cc2ccc(C(F)(F)F)cc2)C(=NCc2ccc3c(c2)OCO3)NC1c1ccccc1 (stereo not drawn)	-1	.	.	.	.
Fc1ccc(CN2CCN(c3ncc(Cc4ccccc4)cn3)CC2)c(Cl)c1	-1	.	.	.	.
CNc1ncnc2sc(-c3ccccc3)cc12	4	10	-10	-5	.
CCc1cccc(CC)c1NC(=O)/C(C#N)=C/c1ccccc1C(F)(F)F	0	1	-6	11*	-1
Cc1ccc(/C=N/Nc2ccc(Cl)nn2)cc1	1	-6	-16	2	.
CSc1ccc(S(=O)(=O)Nc2ccc3c4c(cccc24)CC3)cc1	0	1	-2	11*	0
Cc1cccc(N2CCN(C(=O)c3ccoc3C)CC2)c1C	0	-15	-1	-2	.
CCCCN(C(=O)c1cc(Cl)nc2ccccc12)c1c(N)n(Cc2ccccc2)c(=O)[nH]c1=O	0	.	.	12*	0
O=C(Nc1scc(-c2ccccc2)c1C(=O)O)c1ccccc1Cl	0	.	-15	-2	.
CCCOc1c(OC)cccc1C1CC(=O)Nc2cc3c(cc21)OCCO3 (stereo not drawn)	0	-3	-14	-4	.
CC(C)NC(=O)OC[C@H]1O[C@H](C#Cc2ccc(C(C)(C)C)cc2)C=C[C@H]1O	1	.	.	.	.
COc1ccc(CCNC(=O)C2c3ccccc3C(=O)N2CCC(C)C)cc1OC (stereo not drawn)	1	.	-4	-4	.
O=C(O)c1ccccc1NS(=O)(=O)c1cccc(-n2sc3ccccc3c2=O)c1	1	.	3	7.7*	3
N[C@@H](Cc1cnc[nH]1)C(=O)Nc1ccc2ccccc2c1	2	.	.	-1	.
COc1ccc(S(=O)(=O)NC(CC(=O)NCCc2ccc(OC)c(OC)c2)C(C)C)cc1 (stereo not drawn)	-1	-2	-11	13*	0

Screening data deposited in PubChem BioAssay by several laboratories.
